# In PMC5540273 (PLoS ONE, 2017):
# Like-named read-outs stand apart in the source and are kept apart here.
# Tests used:
# BTK = conditions: concentration: 1 μM, replicates: in singlicate; n = 1
# BUB1 = conditions: concentration: 1 μM, replicates: in singlicate; n = 1
# CAMK1B = conditions: concentration: 1 μM, replicates: in singlicate; n = 1
# CAMK1D = conditions: concentration: 1 μM, replicates: in singlicate; n = 1
# CAMK1G = conditions: concentration: 1 μM, replicates: in singlicate; n = 1
# CAMK1 = conditions: concentration: 1 μM, replicates: in singlicate; n = 1
# CAMK2A = conditions: concentration: 1 μM, replicates: in singlicate; n = 1
# CAMK2B = conditions: concentration: 1 μM, replicates: in singlicate; n = 1
# CAMK2D = conditions: concentration: 1 μM, replicates: in singlicate; n = 1
# CAMK2G = conditions: concentration: 1 μM, replicates: in singlicate; n = 1
# CAMK4 = conditions: concentration: 1 μM, replicates: in singlicate; n = 1
# CAMKK1 = conditions: concentration: 1 μM, replicates: in singlicate; n = 1
# CAMKK2 = conditions: concentration: 1 μM, replicates: in singlicate; n = 1
# CASK = conditions: concentration: 1 μM, replicates: in singlicate; n = 1
# CDC2L1 = system: T1, CDC2L1; conditions: concentration: 1 μM, replicates: in singlicate; n = 1
# T1 construct: gene CDK11B
# CDC2L2 = conditions: concentration: 1 μM, replicates: in singlicate; n = 1
# CDC2L5 = system: T2, CDC2L5; conditions: n = 1
# T2 construct: gene CDK13
# CDK11 = system: T3, CDK11; conditions: concentration: 1 μM, replicates: in singlicate; n = 1
# T3 construct: gene CDK19
# CDK2 = conditions: concentration: 1 μM, replicates: in singlicate; n = 1
# CDK3 = conditions: concentration: 1 μM, replicates: in singlicate; n = 1
# [1] = concentration: 1 μM, replicates: in singlicate
# 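Also: KINOMEscan kinase panel screen.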
structure (smiles),measurement,setting,value
COc1cccc(NC(=O)Nc2ccc(C)c(-c3ccc(C(=O)Nc4ccncc4)cc3)c2)c1 [GSK1398474],%Inh,BTK,0%
same,%Inh,BUB1,0%
same,%Inh,CAMK1B,0%
same,%Inh,CAMK1D,25%
same,%Inh,CAMK1G,0%
same,%Inh,CAMK1,21%
same,%Inh,CAMK2A,0%
same,%Inh,CAMK2B,2%
same,%Inh,CAMK2D,11%
same,%Inh,CAMK2G,22%
same,%Inh,CAMK4,10%
same,%Inh,CAMKK1,0%
same,%Inh,CAMKK2,19%
same,%Inh,CASK,0%
same,%Inh,CDC2L1,0%
same,%Inh,CDC2L2,15%
same,%Inh,CDC2L5; [1],0%
same,%Inh,CDK11,0%
same,%Inh,CDK2,24%
same,%Inh,CDK3,0%
CS(=O)(=O)CCNCc1nc(-c2ccc3ncnc(Nc4ccc5c(cnn5Cc5ccccc5)c4)c3c2)cs1.Cl.Cl [GW569716],%Inh,BTK,20%
same,%Inh,BUB1,49%
same,%Inh,CAMK1B,0%
same,%Inh,CAMK1D,9%
same,%Inh,CAMK1G,0%
same,%Inh,CAMK1,11%
same,%Inh,CAMK2A,0%
same,%Inh,CAMK2B,0%
same,%Inh,CAMK2D,6%
same,%Inh,CAMK2G,16%
same,%Inh,CAMK4,0%
same,%Inh,CAMKK1,4%
same,%Inh,CAMKK2,1%
same,%Inh,CASK,0%
same,%Inh,CDC2L1,0%
same,%Inh,CDC2L2,0%
same,%Inh,CDC2L5; [1],0%
same,%Inh,CDK11,0%
same,%Inh,CDK2,0%
same,%Inh,CDK3,1%
O=C(Nc1n[nH]c2nc(-c3cccs3)c(Br)cc12)C1CCCC1 [SB-743341],%Inh,BTK,26%
same,%Inh,BUB1,0%
same,%Inh,CAMK1B,0%
same,%Inh,CAMK1D,16%
same,%Inh,CAMK1G,0%
same,%Inh,CAMK1,18%
same,%Inh,CAMK2A,9%
same,%Inh,CAMK2B,12%
same,%Inh,CAMK2D,2%
same,%Inh,CAMK2G,0%
same,%Inh,CAMK4,0%
same,%Inh,CAMKK1,7%
same,%Inh,CAMKK2,0%
same,%Inh,CASK,12%
same,%Inh,CDC2L1,1%
same,%Inh,CDC2L2,0%
same,%Inh,CDC2L5; [1],13%
same,%Inh,CDK11,0%
same,%Inh,CDK2,75%
same,%Inh,CDK3,67%
Cn1cnc2c(N)ncnc21 [SKF-97623],%Inh,BTK,0%
same,%Inh,BUB1,22%
same,%Inh,CAMK1B,41%
same,%Inh,CAMK1D,0%
same,%Inh,CAMK1G,0%
same,%Inh,CAMK1,0%
same,%Inh,CAMK2A,0%
same,%Inh,CAMK2B,0%
same,%Inh,CAMK2D,0%
same,%Inh,CAMK2G,0%
same,%Inh,CAMK4,7%
same,%Inh,CAMKK1,0%
same,%Inh,CAMKK2,0%
same,%Inh,CASK,7%
same,%Inh,CDC2L1,0%
same,%Inh,CDC2L2,0%
same,%Inh,CDC2L5; [1],0%
same,%Inh,CDK11,0%
same,%Inh,CDK2,44%
same,%Inh,CDK3,0%
COc1ccc(Nc2nccc(N3CCC(NC(=O)C(C)c4ccc(Cl)cc4)CC3)n2)cc1 (stereo not drawn) [GSK1379812],%Inh,BTK,0%
same,%Inh,BUB1,6%
same,%Inh,CAMK1B,32%
same,%Inh,CAMK1D,23%
same,%Inh,CAMK1G,13%
same,%Inh,CAMK1,25%
same,%Inh,CAMK2A,0%
same,%Inh,CAMK2B,0%
same,%Inh,CAMK2D,14%
same,%Inh,CAMK2G,36%
same,%Inh,CAMK4,0%
same,%Inh,CAMKK1,0%
same,%Inh,CAMKK2,31%
same,%Inh,CASK,3%
same,%Inh,CDC2L1,0%
same,%Inh,CDC2L2,10%
same,%Inh,CDC2L5; [1],0%
same,%Inh,CDK11,63%
same,%Inh,CDK2,0%
same,%Inh,CDK3,0%
CCn1c(-c2c(N)noc2C)nc2cnccc21 [SB-737856],%Inh,BTK,0%
same,%Inh,BUB1,20%
same,%Inh,CAMK1B,0%
same,%Inh,CAMK1D,0%
same,%Inh,CAMK1G,0%
same,%Inh,CAMK1,0%
same,%Inh,CAMK2A,0%
same,%Inh,CAMK2B,0%
same,%Inh,CAMK2D,0%
same,%Inh,CAMK2G,0%
same,%Inh,CAMK4,0%
same,%Inh,CAMKK1,13%
same,%Inh,CAMKK2,0%
same,%Inh,CASK,0%
same,%Inh,CDC2L1,0%
same,%Inh,CDC2L2,8%
same,%Inh,CDC2L5; [1],98.8%
same,%Inh,CDK11,7%
same,%Inh,CDK2,0%
same,%Inh,CDK3,0%
COC(=O)c1cccc(NC(=O)NC2CCN(c3ccnc(Nc4ccc(OC)cc4)n3)C2)c1 (stereo not drawn) [GSK1379746],%Inh,BTK,2%
same,%Inh,BUB1,75%
same,%Inh,CAMK1B,4%
same,%Inh,CAMK1D,3%
same,%Inh,CAMK1G,0%
same,%Inh,CAMK1,0%
same,%Inh,CAMK2A,100%
same,%Inh,CAMK2B,100%
same,%Inh,CAMK2D,0%
same,%Inh,CAMK2G,0%
same,%Inh,CAMK4,0%
same,%Inh,CAMKK1,0%
same,%Inh,CAMKK2,0%
same,%Inh,CASK,2%
same,%Inh,CDC2L1,0%
same,%Inh,CDC2L2,32%
same,%Inh,CDC2L5; [1],0%
same,%Inh,CDK11,76%
same,%Inh,CDK2,5%
same,%Inh,CDK3,9%
COc1ccc(Nc2nccc(NCCNC(=O)Nc3cc(C)ccc3C)n2)cc1 [GSK1379899],%Inh,BTK,0%
same,%Inh,BUB1,0%
same,%Inh,CAMK1B,4%
same,%Inh,CAMK1D,0%
same,%Inh,CAMK1G,0%
same,%Inh,CAMK1,3%
same,%Inh,CAMK2A,0%
same,%Inh,CAMK2B,0%
same,%Inh,CAMK2D,0%
same,%Inh,CAMK2G,0%
same,%Inh,CAMK4,0%
same,%Inh,CAMKK1,13%
same,%Inh,CAMKK2,0%
same,%Inh,CASK,0%
same,%Inh,CDC2L1,0%
same,%Inh,CDC2L2,0%
same,%Inh,CDC2L5; [1],0%
same,%Inh,CDK11,0%
same,%Inh,CDK2,0%
same,%Inh,CDK3,6%
O=C(Nc1n[nH]c2nc(-c3ccco3)c(Br)cc12)C1CCN(Cc2ccccc2)C1.O=C(O)[C@H](O)[C@@H](O)C(=O)O (stereo not drawn) [SB-742034],%Inh,BTK,0%
same,%Inh,BUB1,0%
same,%Inh,CAMK1B,0%
same,%Inh,CAMK1D,22%
same,%Inh,CAMK1G,10%
same,%Inh,CAMK1,29%
same,%Inh,CAMK2A,30%
same,%Inh,CAMK2B,20%
same,%Inh,CAMK2D,7%
same,%Inh,CAMK2G,17%
same,%Inh,CAMK4,0%
same,%Inh,CAMKK1,20%
same,%Inh,CAMKK2,25%
same,%Inh,CASK,40%
same,%Inh,CDC2L1,20%
same,%Inh,CDC2L2,36%
same,%Inh,CDC2L5; [1],44%
same,%Inh,CDK11,0%
same,%Inh,CDK2,13%
same,%Inh,CDK3,0%
Cn1cncc1-c1cc2c(Nc3ccc(OCc4ccccc4)cc3)ncnc2cn1 [GW281179],%Inh,BTK,0%
same,%Inh,BUB1,34%
same,%Inh,CAMK1B,25%
same,%Inh,CAMK1D,14%
same,%Inh,CAMK1G,0%
same,%Inh,CAMK1,20%
same,%Inh,CAMK2A,0%
same,%Inh,CAMK2B,0%
same,%Inh,CAMK2D,12%
same,%Inh,CAMK2G,36%
same,%Inh,CAMK4,0%
same,%Inh,CAMKK1,3%
same,%Inh,CAMKK2,32%
same,%Inh,CASK,20%
same,%Inh,CDC2L1,0%
same,%Inh,CDC2L2,17%
same,%Inh,CDC2L5; [1],0%
same,%Inh,CDK11,47%
same,%Inh,CDK2,0%
same,%Inh,CDK3,7%
COc1ccc(Nc2nccc(N3CCC(NC(=O)C(C)c4ccc(Cl)cc4)C3)n2)cc1 (stereo not drawn) [GSK1379735],%Inh,BTK,0%
same,%Inh,BUB1,17%
same,%Inh,CAMK1B,5%
same,%Inh,CAMK1D,14%
same,%Inh,CAMK1G,0%
same,%Inh,CAMK1,9%
same,%Inh,CAMK2A,14%
same,%Inh,CAMK2B,25%
same,%Inh,CAMK2D,1%
same,%Inh,CAMK2G,15%
same,%Inh,CAMK4,0%
same,%Inh,CAMKK1,18%
same,%Inh,CAMKK2,5%
same,%Inh,CASK,48%
same,%Inh,CDC2L1,6%
same,%Inh,CDC2L2,6%
same,%Inh,CDC2L5; [1],0%
same,%Inh,CDK11,21%
same,%Inh,CDK2,0%
same,%Inh,CDK3,24%
CS(=O)(=O)Cc1ccc(Nc2nccc(-c3c(-c4cccc(NC(=O)C5CCCCC5)c4)nn4ncccc34)n2)cc1 [GSK350559],%Inh,BTK,0%
same,%Inh,BUB1,98.7%
same,%Inh,CAMK1B,0%
same,%Inh,CAMK1D,0%
same,%Inh,CAMK1G,0%
same,%Inh,CAMK1,0%
same,%Inh,CAMK2A,15%
same,%Inh,CAMK2B,8%
same,%Inh,CAMK2D,0%
same,%Inh,CAMK2G,0%
same,%Inh,CAMK4,0%
same,%Inh,CAMKK1,0%
same,%Inh,CAMKK2,0%
same,%Inh,CASK,34%
same,%Inh,CDC2L1,0%
same,%Inh,CDC2L2,27%
same,%Inh,CDC2L5; 1 µM,30%
same,%Inh,CDK11,0%
same,%Inh,CDK2,0%
same,%Inh,CDK3,0%
